Reference: PubChem BioAssay (NCATS)
Results filed as inconclusive are left out. The source made the active and inactive calls. Calls follow the shape of the dose curve; as a rule, active = well fitted inhibition curve with a large enough effect; inconclusive = small, poorly fitted or top-dose-only effect; inactive = flat fitted curve, though single readings scatter.

Assay: P-glycoprotein substrates identified in KB-8-5-11 adenocarcinoma cell line, qHTS therapeutic library screen (AID 1346987); also: nearly all actives have a fitted effect of over 65% in size
Conditions: KB-8-5-11 (P-gp overexpressing) viability, CellTiter-Glo, 72 h; series mostly up to 44.5 µM; activity change, negative = cytotoxicity: at the top concentration
How it was run: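 Luminescence from CellTiter-Glo, read 5 min after addition, quantified survival of KB-8-5-11 (P-gp-overexpressing) cells exposed to compounds for 72 h. AC50 was derived from concentration-response curves.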
% is scaled to controls: 0 for no effect and ±100 for the full control effect; potency is read from the fitted curve at half-maximal effect.

SMILES	activity change, negative = cytotoxicity	Potency	outcome
CCCCCCCC/C=C\CCCCCCCC(=O)OC[C@@H](O)[C@H]1OC[C@H](O)[C@H]1O	6.97% (inactive)	–	–
CC(C)(C)c1ccc2c(c1)CC[C@H]2NC(=O)Nc1cccc2[nH]ncc12	-9.11% (inactive)	–	–
CSCC[C@H](NC(=O)[C@H](Cc1ccc(OS(=O)(=O)O)cc1)NC(=O)[C@@H](N)CC(=O)O)C(=O)NCC(=O)N[C@@H](Cc1c[nH]c2ccccc12)C(=O)N[C@@H](CCSC)C(=O)N[C@@H](CC(=O)O)C(=O)N[C@@H](Cc1ccccc1)C(N)=O	–	inactive	–
Cc1ccccc1CNc1ncnc2c1ncn2[C@@H]1O[C@H](CO)[C@@H](O)[C@H]1O	-17.8% (inactive)	–	–
COC(=O)C1=CO[C@@H](O[C@@H]2O[C@H](CO)[C@@H](O)[C@H](O)[C@H]2O)[C@H]2[C@@H]1C=C[C@]21C=C([C@H](C)OC(=O)/C=C/c2ccc(O)cc2)C(=O)O1	–	4.32 µM (active)	–
CCc1cc2c(cc1CC)CC(NCC(O)c1ccc(O)c3[nH]c(=O)ccc13)C2 (centres undefined)	8.45% (inactive)	–	–
CC(C)(C)c1ccc(-c2nc3c(N4CCN(Cc5ccc6nccnc6c5)CC4)cccc3[nH]2)cc1	–	13 µM (active)	–
CC(C)(C)NC(=O)[C@H]1CC[C@H]2[C@@H]3CC[C@H]4NC(=O)CC[C@]4(C)[C@H]3CC[C@]12C	-25.1% (inactive)	–	–
CC(C)c1c(O)ccc2c1CC[C@H]1C(C)(C)CCC[C@]21C	-18.1% (inactive)	–	–
O=S(=O)(NCc1cccc2ccccc12)c1cc(Cl)c(Oc2cccc(N3CCNCC3)c2)s1	–	16.4 µM (active)	–
COC(C)(C)CCn1nc(Nc2c(C)cccc2C)c2cnc(Nc3ccc(OCCN4CCCC4)c(F)c3)nc21	–	20.6 µM (active)	–
CC#CCn1c(N2CCCC(N)C2)nc2c1c(=O)n(Cc1nc(C)c3ccccc3n1)c(=O)n2C (centres undefined)	–	–	inactive
C=C(COC(=O)C(O)C(O)CN)C12OC1C1(C)C(=CC2=O)C(O)C(O)CC1C (centres undefined)	–	–	inactive
O=C(Nc1nnc(-c2ccc3c(c2)OCCO3)o1)C1CCCCC1	-19.9% (inactive)	–	–
CCC/C=C\C=C/CCc1cc(O)c([C@@H]2O[C@H](CO)[C@@H](O)[C@H](O)[C@H]2O)c(O)c1C(=O)OC	-5.96% [at 17.3 µM] (inactive)	–	–
COc1ccc(Cl)c(Nc2ncnc3cc(OCC4CCN(C)CC4)c(OC)cc23)c1	-4.33% (inactive)	–	–
O=C(c1ccccc1)c1c(O)cc(O)cc1O[C@@H]1O[C@H](CO)[C@@H](O)[C@H](O)[C@H]1O	-6.93% (inactive)	–	–
O=c1nc(-c2ccccn2)sc2ccccc12	-4.86% (inactive)	–	–
COc1ccc(C2Oc3c(OC)cc(CCCO)cc3C2COC2OC(CO)C(O)C(O)C2O)cc1OC (centres undefined)	–	–	inactive [at 17.3 µM]
O=C(NCC1CCN(Cc2cccc(Cl)c2)CC1)[C@@H]1CCCN(c2ncnc3c2nc2n3CCCC2)C1	-5.04% (inactive)	–	–

SMILES	activity change, negative = cytotoxicity	Potency	outcome
CC(C)S(=O)(=O)Nc1ccc(F)c(C(=O)c2c[nH]c3ncc(-c4cccnc4)cc23)c1F	-6.3% (inactive)	–	–
COc1ccc(-c2csc(NC(=O)[C@H]3CCCCN3S(=O)(=O)c3ccc(C)cc3)n2)cc1	-21% (inactive)	–	–
C=CC(C)(C)c1[nH]c2ccccc2c1C[C@@H]1NC(=O)[C@H](C)NC1=O	-5.67% (inactive)	–	–
Cc1cc(-c2cnc(N)c3c(-c4ccc5scnc5c4)csc23)n(C)n1	–	8.2 µM (active)	–
O.O=C([O-])CC([S-])C(=O)[O-].[Au+].[Na+].[Na+] (centres undefined)	-3.46% (inactive)	–	–
Nc1ncnc(Nc2ccc(Cl)cc2)n1	-12.4% (inactive)	–	–
C=C(C)[C@@H]1CC=C(COC(=O)NC(=O)c2ncn3c(=O)n(C)nnc23)CC1	-21.9% (inactive)	–	–
COc1cc(C(N)=O)nc(-c2ccccn2)c1O	-53.5% (inactive)	–	–
COc1ccc2nc3n[nH]c(C)c3c(NCCOCCO)c2c1	2.13% (inactive)	–	–
COc1ccc(NC(=O)c2ccc(C(=N)N(C)C)cc2)c(C(=O)Nc2ccc(Cl)cn2)c1	-11.6% (inactive)	–	–
Cc1c(C(=O)Nc2ccc(N3CCC(N4CCOCC4)CC3)c(C#N)c2)cnn1-c1ccc(Cl)cc1	–	0.82 µM (active)	–
Nc1nc2c(ncn2C2OC3COP(=O)(O)OC3C2O)c(=O)[nH]1 (centres undefined)	-0.115% (inactive)	–	–
O=C(Nc1ncc([N+](=O)[O-])s1)c1ccccc1O	–	5.8 µM (active)	–
COc1ccc(CNCC(O)COc2ccc3[nH]c(=O)ccc3c2)cc1OC (centres undefined)	3.46% (inactive)	–	–
CCC1C(=O)N(C)c2cnc(Nc3ccc(C(=O)NC4CCN(C)CC4)cc3OC)nc2N1C1CCCC1 (centres undefined)	–	0.231 µM (active)	–
CC(=O)O[C@@H]1C[C@@]23C[C@@]24CC[C@H](O[C@@H]2OC[C@H](O)[C@H](O)[C@H]2O)C(C)(C)[C@@H]4CC[C@H]3[C@]2(C)[C@@H](O)C34O[C@H](C[C@@H](C)[C@@H]3[C@@]12C)[C@@H](C(C)(C)O)O4	–	–	inactive
COc1cc(/C=N\NC(=O)c2ccc3c(c2)OCO3)ccc1OCc1ccccc1	-26.8% (inactive)	–	–
CCC(C)C(=O)O[C@H]1[C@H](O)[C@@]2(COC(C)=O)C(CC1(C)C)C1=CCC3[C@@]4(C)CC[C@H](O[C@@H]5O[C@H](C(=O)O)[C@@H](O)[C@H](O)[C@H]5O)[C@@](C)(CO)C4CC[C@@]3(C)[C@]1(C)C[C@@H]2O (some centres undefined)	-11.3% [at 9.29 µM] (inactive)	–	–
CC1OC(OC2C(O)COC(O[C@@H]3[C@@H](O)[C@@H](O)[C@H](OC4C(OC(=O)[C@]56CCC(C)(C)CC5C5=CCC7[C@@]8(C)C[C@H](O)[C@H](OC9OC(CO)C(O)C(O)C9O)[C@@](C)(CO)C8[C@H](O)C[C@@]7(C)[C@]5(C)CC6)OCC(O)C4O)O[C@H]3C)C2O)C(O)C(O)C1O (some centres undefined)	-5.97% [at 9.29 µM] (inactive)	–	–
